Sampled rows, rich in hits. Any-hit rate of the full collection: about 5.4%.
PP5 primary – blocks human protein phosphatase 5 activity; purified PP5c, OMFP substrate fluorescence; inhibition, % at 6.7 µM; 320,000 tested, 0.18% active; P53041;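 active = inhibition above the campaign's mean inhibition across all tested compounds plus 3 SD, cut at about 9.5% in these data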;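 note: 0% = DMSO only and 100% = 100 µM cantharidin control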
PP1 inh – blocks human PP1-alpha phosphatase, a PP5 counter-screen | inhibition, % at 6.7 µM | 320,000 tested, 0.9% active | P62136 | purified PP1alpha, OMFP fluorescence | AID 2235;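 active = inhibition above the mean inhibition of all tested compounds plus 3 SD, computed separately for each screening campaign, cut at about 15% in these data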
Target sequence (P62136 whole entry, looked up): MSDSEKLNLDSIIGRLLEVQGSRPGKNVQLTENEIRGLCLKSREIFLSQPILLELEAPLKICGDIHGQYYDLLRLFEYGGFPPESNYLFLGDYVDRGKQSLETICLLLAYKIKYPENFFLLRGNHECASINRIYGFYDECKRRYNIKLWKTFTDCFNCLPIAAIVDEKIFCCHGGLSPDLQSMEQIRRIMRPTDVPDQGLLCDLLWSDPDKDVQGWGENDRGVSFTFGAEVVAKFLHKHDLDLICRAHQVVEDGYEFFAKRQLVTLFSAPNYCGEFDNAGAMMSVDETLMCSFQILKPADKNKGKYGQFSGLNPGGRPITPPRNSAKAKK
ALR H2O2 inh – human ALR oxidase inhibition via reduced H2O2; P55789; purified ALR, DTT oxidation, H2O2 HRP-luminol luminescence; inhibition, % (no concentration beside the values); 290,000 tested, 3.8% active; AID 485317;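 active = mean replicate inhibition above about 79%, with every replicate also reaching it, limit read from the data; inconclusive = only one of the two criteria met; inactive = mean below limit and not every replicate reaching it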
Target sequence (P55789 whole entry, looked up): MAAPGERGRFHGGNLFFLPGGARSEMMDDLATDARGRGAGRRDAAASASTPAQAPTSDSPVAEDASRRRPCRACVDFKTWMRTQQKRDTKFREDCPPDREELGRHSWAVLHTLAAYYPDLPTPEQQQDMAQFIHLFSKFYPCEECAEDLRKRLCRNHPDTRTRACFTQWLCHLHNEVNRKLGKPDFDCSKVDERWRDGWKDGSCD
Calb FLC – C. albicans growth modulation with fluconazole. growth inhibition, % (test concentration not listed). C. albicans CaCi-2 (fluconazole-resistant clinical isolate) + fluconazole, Alamar Blue growth, 48 h. 300,000 tested, 0.57% active;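 active = growth inhibition above about 58% in most replicates, limit read from the data, passing the limit was not always enough; inconclusive = exactly half the replicates above a set limit; inactive = most replicates below a set limit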;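 note: all wells also contain fluconazole at 8 µg/ml as a sub-toxic cotreatment; 0% = median of DMSO wells and 100% = median of geldanamycin control wells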
CSC inhib – cancer stem cell inhibition | cancer stem cell-like cells viability, luminescence | inhibition, % at 7.5 µM | 300,000 tested, 1.1% active | AID 2717; in the data active = inhibition above about 75%; inconclusive = no clear call, values can overlap the other calls; tested in HMLE shEcad cells
* hit, by the source's call; ? = inconclusive; . = no result shown; + = active, no number.

SMILES	PP5 primary	PP1 inh	ALR H2O2 inh	Calb FLC	CSC inhib
CCOC(=O)N1CCN(c2c(NCCCN(CC)CC)c(=O)c2=O)CC1	-3	-2	-20	-3	8
COc1ccc(N(CC(=O)Nc2ccc(C)cn2)S(=O)(=O)c2c(C)nn(C)c2C)cc1	1	-3	-1	.	-11
Cc1ccc(S(=O)(=O)NNc2ccccc2)cc1	4	-15	100*	8	8
O=C(Cc1ccccc1)Nc1nonc1NC(=O)c1ccccc1	1	-1	-4	81*	-10
CCC(=O)Nc1ccc(C(=O)NCCCn2ccnc2)cc1	3	-6	100*	0	0
NC(=O)C(CC(=O)O)NC(=O)[C@@H]1CCCNc2c(I)cc([N+](=O)[O-])cc2C(=O)N[C@@H](CO)C(=O)N[C@@H](Cc2ccc(O)cc2)C(=O)N1 (some centres undefined)	1	2	74	.	-2
COc1ccccc1CCC(=O)Oc1ccccc1C#N	.	.	85*	-12	4
S=C(NC1CC1)N1CCN(C(=S)NC2CC2)CC1	0	-2	0	1	-9
O=C(NCc1ccccn1)Nc1ccccc1Cl	3	-6	-14	6	0
O=c1oc2ccccc2cc1-c1nc2c(s1)CCc1ccccc1-2	0	-1	-33	5	-5
COc1cc(NC(=O)CSc2ccc(-c3ccco3)nn2)cc(OC)c1	0	-1	98*	0	-2
O=S(=O)(c1ccccc1)N1CCN(c2ncccn2)CC1	2	1	6	0	-1
COc1ccc(-c2cc(C(F)(F)F)n3nc(C(=O)NCCCN4CCOCC4)cc3n2)cc1	4	-1	-5	14	-5
N#C/C(=C\c1ccccc1C(F)(F)F)C(=O)Nc1ccccc1	-3	-1	90*	5	9
Cc1ccc(Nc2c(-c3ccc(N4CCOCC4)cc3)nc3ncccn23)cc1	-3	-5	21	1	11
Cc1ccc(N(C(=O)CCl)C(C(=O)NC2CCCCC2)c2cccnc2)cc1C (centres undefined)	4	6	-1	?	88*
CC/C(=N\O)c1ccc(O)c(OC)c1	-4	-2	99*	7	-16
Cn1cccc1/C=C1\SC(=S)N(Nc2ccccc2)C1=O	3	0	1	7	92*
O=C(NCCCO)c1ccc(CSc2nc3ccccc3c(=O)[nH]2)cc1	1	3	100*	3	6
Cc1ccc(S(=O)(=O)Cc2ccc(C(=O)N3CCN(c4ccccn4)CC3)o2)cc1	-1	-1	97*	-4	0
CCN(CC)c1ccc(NC(=O)c2c(C)noc2C)cc1	0	-7	98*	0	-8
CC(=O)N(C)c1ccc(OCC(O)Cn2c(C)nc3ccccc32)cc1 (centres undefined)	-1	-4	-4	16	-12
Clc1ccccc1C1SCC2Nc3ccccc3CN21 (centres undefined)	2	1	98*	-14	.
COCCNC(=S)N(CCc1c(C)[nH]c2ccc(F)cc12)Cc1cccnc1	-1	-1	37	.	10
CCN(CCCNC(=O)C1CCC(=O)N1Cc1ccc(C)cc1)c1cccc(C)c1 (centres undefined)	2	-3	99*	-1	10
SMILES	PP5 primary	PP1 inh	ALR H2O2 inh	Calb FLC	CSC inhib
COC(=O)C1=C(C)N(Cc2ccccc2)C(=NCc2cccc(Cl)c2)N[C@H]1c1ccccc1	.	.	-17	.	122*
COc1ccc(C)cc1NC(=O)CN1CCN(c2ccccn2)CC1	-1	-1	.	-1	2
Cc1ccc(S(=O)(=O)N(C)CC(=O)N2CCN(c3ccccn3)CC2)cc1	1	-4	-8	3	-7
CCCC(C)c1nnc(NC(=O)COc2ccc3c(c2)OCO3)s1 (centres undefined)	-6	16*	53	5	85*
CCc1ccc(CCC(=O)Nc2ccc(Cl)cc2)o1	3	2	78*	-17	7
CCc1ccccc1Nc1nc2ccccc2n1C	0	-2	98*	-7	-11
CCN(CC)c1ccc(NC(=O)c2ccco2)c(C)c1	1	0	99*	6	-10
CCN1CCN(c2cc(C)c3cc(NC(=O)c4ccc5c(c4)OCO5)ccc3n2)CC1	-1	1	84*	-8	13
NCCSc1c(-c2ccccc2)[nH]c2ccccc12	5	1	97*	7	-14
CCOc1ccc(CCNC(=O)COC(=O)Cc2ccc(OC)c(OC)c2)cc1OCC	-1	-8	.	9	-5
Cc1c(/C=N\NC(=O)c2ccc(F)cc2)cnn1C	0	1	99*	11	-3
Cc1nn(-c2ccccc2)c(C)c1/C=N/NC(=O)c1cc(-c2ccc(Br)s2)[nH]n1	1	-4	-3	51	76*
COc1cccc(NC(=O)CSC2=C(C#N)C(c3ccco3)C3=C(CCCC3=O)N2)c1 (centres undefined)	1	2	59	-5	50
COc1ccc(N2CCN(CCCNC(=O)CCCn3c(=O)[nH]c4ccsc4c3=O)CC2)cc1	-1	-2	93*	2	14
O=S(=O)(c1ccccc1F)N1CCN(c2nc(-c3cccnc3)nc3ccccc23)CC1	3	7	-6	.	.
Cc1ccc(CNC(=O)C(=O)NCCC2CCCCN2S(=O)(=O)c2ccccc2)cc1 (centres undefined)	-1	1	3	1	0
O=C(COc1ccccc1-c1ccccc1)N/N=C/c1ccncc1	3	2	-19	14	-12
O=C(CSc1nnc(-c2ccccn2)n1Cc1ccco1)c1ccccc1	3	5	71	28	9
CCCCCOc1ccc(Br)cc1/C(C)=N/NC1=NCCN1	3	17*	-3	15	-3
CCN(CC)c1ccc(/C=N/NC(=O)c2ccc3nc[nH]c3c2)cc1	-4	-4	99*	-2	4
NS(=O)(=O)c1ccc(N/N=C2/CCCCC2C2CCCCC2)c([N+](=O)[O-])c1 (centres undefined)	5	2	-25	15	+
O=C(N/N=C/c1ccc([N+](=O)[O-])cc1)c1cc(-c2ccc3c(c2)OCO3)n[nH]1	-2	-6	0	-2	-11
O=C(COc1ccccc1)Nc1nnc(-c2ccc(Cl)s2)o1	1	19*	.	-1	0
CC(=O)Nc1ccc(/C=N/NC(=O)CCN2CCN(c3ccccc3)CC2)cc1	-1	-5	5	3	-15
Nc1cccc(C2=Nc3cccc4cccc(c34)N2)c1	2	-1	-33	-3	9
SMILES	PP5 primary	PP1 inh	ALR H2O2 inh	Calb FLC	CSC inhib
CCCCNC(=O)Nc1nc(SCC(=O)OCC)n[nH]1	-1	-5	-4	-10	-12
C=C(C)C(=O)OC1(C(F)(F)F)Oc2cc(C)ccc2NC1=O (centres undefined)	2	2	98*	7	70
O=C(COC(=O)CNS(=O)(=O)c1ccc(Br)cc1Cl)NCCc1ccccc1	1	-4	2	6	-4
CCCCc1ccc(NC(=O)CSC2=C(C#N)C(c3ccco3)C3=C(CCCC3=O)N2)cc1 (centres undefined)	4	15	98*	-2	10
COc1ccc(CSc2nnc(C)n2N)cc1Br	1	-4	-17	.	0
O=C(Nc1cc(F)cc(F)c1)c1ccc(NCCc2ccccc2)c([N+](=O)[O-])c1	4	-1	-3	-1	-6

High-throughput results: PubChem, several laboratories
